# Screening results (PubChem BioAssay)
# EPAC2 antagonist = antagonists of human EPAC2; Q8WZA2; EPAC2 GEF exchange of Rap1B-BODIPY-GDP, fluorescence; Potency, µM (series often up to 114 µM), for the others: at the top dose activity, negative = inhibition, most hits filed as inhibitors; hit rate 0.18% among 360,000; also: % is scaled to controls: 0 for no effect and ±100 for the full control effect; nearly all actives have a fitted effect of over 45% in size
# EPAC2 ag = activates human EPAC2 exchange factor; Q8WZA2; EPAC2 activation, biochemical qHTS; response scale: 100% = 6.5 mM cAMP response; Potency, µM (top dose mostly 154 µM), for inactives: at the highest dose activation, actives largely listed as activators; hit rate 0.079% among 360,000; AID 720711; also: nearly all actives have a fitted effect of over 50% in size
#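 Each well held 100 nM EPAC2, 250 nM RAP1B-BODIPY-GDP and 50 uM GDP. Fluorescence, read at 5-min intervals to 30 min, was referenced to a 6.5 mM cAMP positive control.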
# USP2a inh = blocks human ubiquitin-specific protease USP2a; O75604; hit rate 0.01% among 330,000; USP2 core, Ub-CHOP2 coupled fluorogenic reporter, 485/531; Potency, µM (titrated, usually from 38.3 µM), inactives show top-dose activity change, negative = inhibition, usual class: inhibitors;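 also: plate controls were DMSO wells for no effect and full inhibition by NEM control for full effect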
# Target sequence (O75604 whole entry, looked up): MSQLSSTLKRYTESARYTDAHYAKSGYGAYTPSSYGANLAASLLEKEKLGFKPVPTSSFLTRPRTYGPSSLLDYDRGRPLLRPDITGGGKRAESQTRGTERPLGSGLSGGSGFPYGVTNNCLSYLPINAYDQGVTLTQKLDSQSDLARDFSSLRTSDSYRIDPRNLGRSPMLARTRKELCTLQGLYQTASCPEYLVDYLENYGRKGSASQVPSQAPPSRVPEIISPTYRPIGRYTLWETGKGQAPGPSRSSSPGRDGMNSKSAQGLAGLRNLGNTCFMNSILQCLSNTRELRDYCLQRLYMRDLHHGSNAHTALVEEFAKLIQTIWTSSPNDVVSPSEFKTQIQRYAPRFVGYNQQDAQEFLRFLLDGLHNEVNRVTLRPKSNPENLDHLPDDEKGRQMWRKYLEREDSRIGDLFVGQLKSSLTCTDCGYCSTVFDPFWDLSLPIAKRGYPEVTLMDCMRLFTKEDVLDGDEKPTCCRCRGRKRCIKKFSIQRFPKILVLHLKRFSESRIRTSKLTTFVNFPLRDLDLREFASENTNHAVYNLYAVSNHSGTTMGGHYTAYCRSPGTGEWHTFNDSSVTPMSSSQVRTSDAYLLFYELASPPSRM
#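 Deubiquitinase activity read as fluorescence (485/531 nm) after Ub-CHOP2 cleavage activates the enterokinase reporter on its substrate; USP2 core 10nM, Ub-CHOP2 and substrate 25nM each, 30min compound preincubation then 60min RT; data normalized to NEM, curves fitted.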
# EPAC1 antagonist = antagonists of human EPAC1; EPAC1 GEF assay, Rap1b-BODIPY-GDP exchange fluorescence; Potency, µM (titrated, usually from 115 µM), for the others: at the top dose activity change, negative = inhibition, usual class: inhibitors; hit rate 0.14% among 360,000; O95398;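 also: plate controls were vehicle for no effect and positive control for full effect; nearly all actives have a fitted effect of over 50% in size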
# EPAC1 ag = activates human EPAC1 exchange factor; O95398; EPAC1 agonist qHTS, biochemical assay; response scale: 100% = response to 6.5 mM cAMP; Potency, µM (highest dose often 154 µM), without a hit: top-dose activation, usual class: activators; hit rate 0.073% among 360,000; also: nearly all actives have a fitted effect of over 60% in size
#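 Normalized to 6.5 mM cAMP, activity reflects EPAC1-catalysed release of BODIPY-GDP from Rap1B, followed kinetically over 30 min at 480 nm excitation, 540 nm emission. Reaction contained 100 nM EPAC1, 250 nM Rap1B-BODIPY-GDP, 50 uM GDP.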
# USP1-UAF1 inh = USP1/UAF1 (human) deubiquitinase inhibition | O94782 | recombinant USP1/UAF1, Ub-Rhodamine cleavage fluorescence | Potency, µM (highest dose often 57.1 µM), for the others: at the highest dose activity change, negative = inhibition, usual class: inhibitors | hit rate 0.23% among 390,000 | AID 743255; also: % is scaled to controls: 0 for no effect and ±100 for the full control effect; nearly all actives have a fitted effect of over 60% in size
#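 USP1/UAF1 complex at 1 nM was preincubated with compound for 15 min at room temperature, then Ub-Rho substrate (150nM final) was added. Fluorescence (480/540 nm) was read kinetically, 6 reads every 60 seconds.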
# * hit, by the source's call; ? = inconclusive; . = no result shown. Sampled rows, rich in hits. Any-hit rate of the full collection: about 0.45%. Calls follow the shape of the dose curve; as a rule, active = well fitted curve in the direction sought with a large enough effect; inconclusive = small, poorly fitted or top-dose-only effect, or another doubt; inactive = no such curve, though single readings can be large; an effect the other way counts as inactive or inconclusive. Potency is read from the fitted curve at half-maximal effect.
SMILES,EPAC2 antagonist,EPAC2 ag,USP2a inh,EPAC1 antagonist,EPAC1 ag,USP1-UAF1 inh
CCCCN1C(=O)/C(=C/C=C2/CC(C)(C)CN2C)SC1=S,56%,18%,?,51%,?,22µM*
O=C(/C=C/c1ccccc1)c1ccc2c(c1)OCO2,?,-1%,0%,?,-2%,-19%
COc1cccc(CSc2nc(-c3ccccc3OC)nc3c2Cc2c(CO)cnc(C)c2O3)c1,.,.,.,.,.,-18%
COC(=O)c1ccccc1-c1c2ccc(=N)cc-2oc2cc(N)ccc12,?,0%,?,32µM*,-9%,-101%
O=S(=O)(Nc1cc(Sc2ncn[nH]2)c(O)c2ccccc12)c1ccccc1,?,26%,4%,?,5%,2.2µM*
CCCCNC(=O)Cn1nc(Cc2ccncc2)c2ccccc2c1=O,4%,9%,-1%,7%,8%,-17%
NC(=S)N=Nc1c(O)cc(O)c2[nH]c(=O)ccc12,-29%,7%,.,50µM*,8%,18µM*
O=C(COc1ccc(S(=O)(=O)NC2CCCCC2)cc1)Nc1ccc(C(F)(F)F)cc1,.,.,.,.,.,-12%
CCc1oc2ccccc2c1C(=O)c1cc(Br)c(O)c(Br)c1,10µM*,-11%,-2%,?,-11%,?
CCc1ccc(OCC(=O)c2c(O)c3ccccc3oc2=O)cc1,-2%,-1%,0%,-30%,5%,0%
Cc1nn(CCc2nn[nH]n2)c2nc(-c3ccc(C4CCCCC4)cc3)cc(C(F)(F)F)c12,?,-23%,1%,79µM*,-15%,?
CCN(CC)c1cc(Cl)c2nonc2c1N,-20%,10%,3%,9%,-5%,-2%
CCCN1Cc2cccc(C(=O)Nc3cccc(C(=O)OCC)c3)c2C1=O,.,.,.,.,.,-3%
O=C(c1ccc(O)cc1)c1ccc(O)cc1O,3%,4%,5%,-22%,1%,-17%
Oc1cc2ccccc2cc1-c1n[nH]c(=S)o1,-6%,4%,-8%,79µM*,-9%,-18%
O=C1OC(c2ccc3ccccc3c2O)(c2ccc3ccccc3c2O)c2ccccc21,10%,6%,.,56µM*,-10%,?
O=C(CN1C(=O)CC(c2ccccc2)Sc2ccccc21)Nc1cccc(Cl)c1 (stereo not drawn),.,.,.,.,.,-22%
COc1cc(C=NNc2ccc(S(=O)(=O)Nc3ccccc3C(=O)O)cc2[N+](=O)[O-])ccc1O,?,-16%,-20%,89µM*,-4%,?
CC(=O)Nc1ccc(C=NNc2ccc(S(=O)(=O)Nc3ccccc3C(=O)O)cc2[N+](=O)[O-])cc1,50µM*,4%,-2%,79µM*,1%,-14%
CCC(=O)C1=C(c2cccc([N+](=O)[O-])c2)N(C(=O)CC)n2c(nnc2-c2ccccc2)S1,.,.,.,.,.,-9%
O=C(NCCc1ccc(Cl)cc1)c1ccc(CS(=O)(=O)Cc2ccccc2F)o1,.,.,.,.,.,-4%
CCCCn1c(N)c(N(CC(C)C)C(=O)C2CCN(S(=O)(=O)c3ccccc3)CC2)c(=O)[nH]c1=O,26%,1%,2%,-1%,-2%,-20%
O=C1c2ccccc2-c2onc3c(N4CCN(C5CCCCC5)CC4)cc(NCCO)c1c23,.,.,.,.,.,16µM*
Cc1cc(C)n(-c2nc(C)c(C)c(=O)n2CC(=O)Nc2cccc([N+](=O)[O-])c2)n1,.,.,.,.,.,-8%
COc1cc(NC(=O)C2CCN(S(=O)(=O)c3c(C)noc3/C=C/c3ccccc3F)CC2)cc(OC)c1OC,.,.,.,.,.,15%
Oc1c(Cl)cc(Cl)cc1C=Nc1ccc(N2CCOCC2)cc1,11%,23%,1%,-1%,7%,-22%
Cn1ncc2c1NC(c1ccc(F)cc1)SCC2=O (stereo not drawn),0%,2%,.,7%,-17%,-25%
